CHRM1 antagonist: human CHRM1 antagonism; inhibition, % at 3 µM; CHO-K1 hM1, Fluo-8 calcium fluorescence, ACh EC80 antagonist; P11229; 360,000 tested, 1.3% active;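 active = percent inhibition above its own plate's cutoff, namely the mean of that plate's compound wells plus 3 SD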;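 also: peak over basal fluorescence ratio during 140 s after agonist addition; 0% = ACh EC80 plus DMSO and 100% = DMSO alone without agonist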
Target sequence (P11229 whole entry, looked up): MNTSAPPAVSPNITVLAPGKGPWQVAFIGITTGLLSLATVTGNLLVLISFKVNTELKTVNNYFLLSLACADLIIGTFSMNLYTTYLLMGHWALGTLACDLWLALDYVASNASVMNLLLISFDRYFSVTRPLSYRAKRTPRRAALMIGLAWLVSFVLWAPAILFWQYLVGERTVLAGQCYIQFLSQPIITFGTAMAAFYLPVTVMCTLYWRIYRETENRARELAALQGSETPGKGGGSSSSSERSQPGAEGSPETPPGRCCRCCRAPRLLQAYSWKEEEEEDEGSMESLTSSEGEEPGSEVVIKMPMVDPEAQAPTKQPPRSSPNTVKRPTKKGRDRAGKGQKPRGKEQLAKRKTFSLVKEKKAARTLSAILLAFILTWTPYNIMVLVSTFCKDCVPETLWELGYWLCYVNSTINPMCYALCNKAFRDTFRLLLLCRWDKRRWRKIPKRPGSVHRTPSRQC
CHO-K1 Ca ag: nonselective activator or artifact in parental CHO-K1 cells | Fluo-8 calcium fluorescence; scaled to maximal ATP response, vehicle zero | activation, % at 3 µM | 360,000 tested, 0.48% active; in the data active = activation above about 15%;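 also: untransfected CHO-K1 host cells lacking M1 receptor as counterscreen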
M1 PAM parental: nonselective activator or artifact in parental CHO-K1 calcium assay; activation, % at 3 µM; AID 602247; 360,000 tested, 0.02% active; ATP EC20, Fluo-8 calcium fluorescence; 0% at ATP EC20, 100% at ATP max;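 active = activation above the run cutoff, the mean activation of all test compounds plus 3 SD, cut at about 40% in these data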;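 also: peak over basal fluorescence ratio in a 140 s read after ATP addition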
M1 ag: activates human CHRM1 receptor | P11229 | 360,000 tested, 0.33% active | activation, % at 3 µM | CHO-K1 hM1, Fluo-8 calcium fluorescence, agonist mode; 0% DMSO, 100% acetylcholine EC100;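 active = activation above the run's mean compound activation plus 3 SD, cut at about 16% in these data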;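 also: peak over basal fluorescence ratio within a 140 s kinetic read after compound addition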
M1 PAM: human CHRM1 positive allosteric modulation. 360,000 tested, 0.088% active. CHO-K1 hM1, Fluo-8 calcium fluorescence, ACh EC20; 0% = ACh EC20, 100% = maximal ACh. activation, % at 3 µM; in the data active = activation above about 19%, passing the limit was not always enough
CHO-K1 Ca antag: counter-screen for M1 antagonists: effect in parental CHO-K1 cells; ATP-induced calcium, Fluo-8 fluorescence; inhibition, % at 3 µM; 360,000 tested, 0.6% active;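 active = inhibition above a per-plate cutoff, the plate's mean sample inhibition plus 3 SD, cut at about 24% in these data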;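 also: 0% = DMSO plus EC80 ATP and 100% = DMSO alone without ATP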
Starred values were filed as active, the others as inactive. Only some compounds are listed: those with a hit (about 2.3% of all), similar ones and a draw of the others.

What do the screens show for `Cc1ccc2nc(-c3ccccc3)nn2c1`?
CHRM1 antagonist: -1.9; CHO-K1 Ca ag: 0.0; M1 PAM parental: 8.8; M1 ag: -0.7; M1 PAM: 1.4; CHO-K1 Ca antag: -4.0

Results for Cc1cc(C)c(N=C2SCC(=O)N2Cc2ccco2)c(C)c1 ?
CHRM1 antagonist: -7.2; CHO-K1 Ca ag: 2.7; M1 PAM parental: 21.6; M1 ag: 1.7; M1 PAM: 5.1; CHO-K1 Ca antag: -9.1

Results for CCOC(=O)C1=C(C)Nc2nc3ccccc3n2C1c1ccc(O)cc1 (stereo not given) ?
CHRM1 antagonist: -2.6; CHO-K1 Ca ag: 0.4; M1 PAM parental: 0.3; M1 ag: -0.9; M1 PAM: 1.8; CHO-K1 Ca antag: -6.1

How did Cc1c(CN2CCC(CO)(Cc3cccc(C(F)(F)F)c3)CC2)c2ccccc2n1C do in these assays?
CHRM1 antagonist: 25.6*; CHO-K1 Ca ag: 3.3; M1 PAM parental: 16.2; M1 ag: -8.3; M1 PAM: -26.1; CHO-K1 Ca antag: -4.4

How did O=C(COc1ccc2c(-c3ccccc3)cc(=O)oc2c1)Nc1ccc(CCO)cc1 do in these assays?
CHRM1 antagonist: 23.8; CHO-K1 Ca ag: 17.8*; M1 PAM parental: -20.0; M1 ag: 4.9; M1 PAM: -11.0; CHO-K1 Ca antag: 25.9*

How did O=C(NCc1cccnc1)c1ccc(S(=O)(=O)N2CCCCC2)cc1 do in these assays?
CHRM1 antagonist: -15.2; CHO-K1 Ca ag: 3.3; M1 PAM parental: 19.0; M1 ag: -6.9; M1 PAM: 6.7; CHO-K1 Ca antag: -20.1

Results for CCN(CC(=O)Nc1cc(S(=O)(=O)N2CCCCC2)ccc1Cl)Cc1ccccc1 ?
CHRM1 antagonist: 20.2; CHO-K1 Ca ag: 9.1; M1 PAM parental: -5.5; M1 ag: 0.2; M1 PAM: -5.3; CHO-K1 Ca antag: 35.9*

Results for C=CCOc1ccc(/C=C\c2nc(O)c([N+](=O)[O-])c(=O)[nH]2)cc1OCC ?
CHRM1 antagonist: -3.5; CHO-K1 Ca ag: 1.1; M1 PAM parental: 0.9; M1 ag: -4.0; M1 PAM: 27.3*; CHO-K1 Ca antag: -8.6

How did O=C(NCC1CCOCC1)c1ccc(-c2ccc(F)c(F)c2)c2ccoc12 do in these assays?
CHRM1 antagonist: -15.8; CHO-K1 Ca ag: 5.2; M1 PAM parental: 20.3; M1 ag: -3.3; M1 PAM: 4.2; CHO-K1 Ca antag: -23.6

Results for CCOC(=O)c1c(NC(=O)COC(=O)C2CC2C)sc(C)c1C (stereo not given) ?
CHRM1 antagonist: 2.8; CHO-K1 Ca ag: -0.4; M1 PAM parental: -7.8; M1 ag: -6.9; M1 PAM: -10.3; CHO-K1 Ca antag: -14.4

How did CN(C)c1ccc(/C=C(\C#N)C(=O)Nc2nc3c(s2)CCN(Cc2ccccc2)C3)cc1 do in these assays?
CHRM1 antagonist: 34.7*; CHO-K1 Ca ag: 15.0; M1 PAM parental: -28.6; M1 ag: 20.9*; M1 PAM: -11.5; CHO-K1 Ca antag: 16.6

How did O=C(NCc1ccco1)/C(=C/C=C\c1ccccc1)NC(=O)c1ccc(Br)o1 do in these assays?
CHRM1 antagonist: 4.5; CHO-K1 Ca ag: 17.9*; M1 PAM parental: 13.7; M1 ag: -4.7; M1 PAM: -0.8; CHO-K1 Ca antag: 14.9

Results for Cc1cccc(N(C(=O)CNC(=O)c2ccco2)C(C(=O)NCC2CCCO2)c2ccccc2)c1 (stereo not given) ?
CHRM1 antagonist: 23.0*; CHO-K1 Ca ag: 5.3; M1 PAM parental: -6.9; M1 ag: -3.5; M1 PAM: -18.3; CHO-K1 Ca antag: 16.4

What do the screens show for `CC1CCCC(C)N1c1ccc(S(=O)(=O)N2CCOCC2)cc1Cl` (stereo not given)?
CHRM1 antagonist: -1.7; CHO-K1 Ca ag: 0.9; M1 PAM parental: 8.0; M1 ag: -3.5; M1 PAM: 3.3; CHO-K1 Ca antag: -21.1

What do the screens show for `CCc1noc(C)c1C(=O)NNC(=O)c1ccc(N(CC)CC)cc1`?
CHRM1 antagonist: -5.5; CHO-K1 Ca ag: -0.7; M1 PAM parental: -2.7; M1 ag: -0.3; M1 PAM: 9.8; CHO-K1 Ca antag: -6.3

Results for O=C(CCSc1ccc(F)cc1)NNC(=O)c1ccccc1Cl ?
CHRM1 antagonist: -8.6; CHO-K1 Ca ag: 1.6; M1 PAM parental: 16.2; M1 ag: 1.4; M1 PAM: 4.3; CHO-K1 Ca antag: -28.6

How did Cc1ccc(CC(CC(=O)O)C(=O)NCC23CC4CC(CC(C4)C2)C3)cc1 (stereo not given) do in these assays?
CHRM1 antagonist: 3.2; CHO-K1 Ca ag: -0.2; M1 PAM parental: -6.3; M1 ag: -2.1; M1 PAM: -5.4; CHO-K1 Ca antag: 4.1

High-throughput results as filed in PubChem.
